# Test results as given in PubChem BioAssay (NCI).
# About 83,000 compounds went through this panel and 20% of them were active in at least one assay; those are over-represented in the sample as a whole.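 Cells were grown in 96-well plates and exposed to the test compound at a single concentration for 48 hours; results are reported as percent growth, with values below 10 considered active.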 Values without a mark were called inactive. Calls of active or inactive are those of the source.
# Experiments:
# Assay in all cases: NCI-60 one-dose screen, 48 h (100 = growth as untreated, 0 = no growth, -100 = all killed)
# Conditions in all cases: 10 µM unless noted
# SK-MEL-2 melanoma = test system: SK-MEL-2 melanoma
# EKVX NSCLC = test system: EKVX NSCLC
# SN12C renal = test system: SN12C renal
# UO-31 renal = test system: UO-31 renal
# TK-10 renal = test system: TK-10 renal
# ACHN renal = test system: ACHN renal
# CAKI-1 renal = test system: CAKI-1 renal
# A498 renal = test system: A498 renal
# CCRF-CEM leukemia = test system: CCRF-CEM leukemia
# MOLT-4 leukemia = test system: MOLT-4 leukemia
Compound,growth (SK-MEL-2 melanoma),growth (EKVX NSCLC),growth (SN12C renal),growth (UO-31 renal),growth (TK-10 renal),growth (ACHN renal),growth (CAKI-1 renal),growth (A498 renal),growth (CCRF-CEM leukemia),growth (MOLT-4 leukemia)
CC(Nc1c(C#N)cnc2ccc(-c3cncc(-c4n[nH]c(=O)o4)c3)cc12)c1ccccc1 (stereo not given),-34% (active),-12% (active),11%,1.27% (active),-23.8% (active),9.24% (active),4.01% (active),-6.1% (active),19.6%,8.04% (active)
Cc1ccc2c(n1)C(=O)C(Cl)=C(Nc1ccc(C)c(C)c1)C2=O,40%,52.6%,0.141% (active),44%,140%,57%,90%,71.8%,30.8%,60.1%
Cc1nc(/N=C(N)/N=C(\N)c2cccc(Br)c2)sc1C,64%,60.2%,47.3%,52.5%,83.3%,49.9%,48.6%,43.5%,34%,39.7%
O=C(Nc1ccc(Cl)c(C(F)(F)F)c1)Nc1ccc2oc(=O)ccc2c1,71.2%,35.2%,31.9%,31.3%,70.4%,10.2%,36.1%,33%,25.5%,28.2%
COc1cc(OC)cc(-c2cc(-c3c[nH]c4ccccc34)nc(-c3c[nH]c4ccccc34)c2C#N)c1,88.4%,91.5%,95.1%,71.3%,124%,97.2%,91%,96.7%,97.2%,98.6%
CCOC(=O)c1c(NC(=O)c2cccc(C(F)(F)F)c2)sc2c1CCC(=O)C2,71.9%,39.4%,42.9%,7.65% (active),54.9%,8.52% (active),23.9%,106%,8.47% (active),36.8%
Brc1ccc2[nH]cc(-c3nn4cc(-c5nccs5)nc4s3)c2c1,81.4%,64.9%,71.1%,-48.1% (active),98.3%,3.16% (active),-36.8% (active),47.5%,17.1%,16.5%
COc1ccc(/C=N/NC(=O)CSc2nc(-c3cnccn3)cc(-c3cccs3)c2C#N)cc1OC,102%,85.9%,91.1%,89%,123%,83%,88.1%,38.2%,93.9%,90.8%
Cc1[nH]c(C(=O)Nc2ccc(S(=O)(=O)N3CCCCC3)cc2OCCOCCOCCOCCOCCOCCOCCOCCOCCOc2cc(S(=O)(=O)N3CCCCC3)ccc2NC(=O)c2[nH]c(C)c3c2CCCCC3=O)c2c1C(=O)CCCC2,-11.7% (active),44%,23.1%,40.5%,8.54% (active),67.5%,15.9%,-42.9% (active),38.4%,11.8%
Cc1csc(/N=C(N)/N=C(\N)c2cccnc2)n1,68.2%,82.8%,80.1%,77.7%,116%,78.4%,60.1%,59.6%,79.2%,83%
CCCN1C=C/C(=C\C(=O)n2ccc3ccccc32)c2ccccc21,105%,56.5%,84.1%,53%,105%,82.8%,60.1%,92.9%,73.3%,76.5%
CC(C)(C)c1cc(NC(=O)Nc2ccc(-c3cn4c5c(sc4n3)CCc3c[nH]cc3-5)cc2)no1,-11.7% (active),32.9%,44.2%,7.92% (active),65.2%,21.2%,13.9%,-17.9% (active),15.1%,-10.8% (active)
CCCC/C(=C\c1ccc(O)c(O)c1)C(=O)NC(Cc1ccccc1)C(=O)C(=O)NCCc1ccc(OC)cc1 (stereo not given),98.8%,83.3%,95.3%,93.4%,107%,96.2%,96.5%,85.7%,97%,85.4%
CN(C)CCNc1ccc2ncc(C#Cc3cncc(C(=O)Nc4ccc(CN5CCN(C)CC5)c(C(F)(F)F)c4)c3)n2n1,0.656% (active),7.33% (active),-9.94% (active),77.8%,26.6%,10.7%,3.13% (active),87.7%,5.95% (active),-9.54% (active)
O=C(Nc1cccc(Cl)c1)Nc1nc2cc([N+](=O)[O-])ccc2o1,45.5%,27.8%,35.3%,59.3%,94.9%,47.8%,62%,28.3%,25%,33.8%
C#CCN(C)CCCOc1ccc(NCc2ccc(C(=O)NO)cc2)cc1Cl,15%,35.5%,37.8%,-13.7% (active),-3.24% (active),9.03% (active),8.63% (active),-14.9% (active),13.7%,17.3%
O=C(CCCCCCN1CC(=O)N2[C@@H](c3ccc(Cl)s3)c3[nH]c4ccccc4c3C[C@H]2C1=O)NO,59.9%,49.1%,72.7%,57.8%,43.4%,66.8%,48.8%,72.8%,16.7%,11.2%
Clc1ccc2c(N/N=C/c3c[nH]c4ccccc34)ccnc2c1,-82.2% (active),-79.3% (active),-77.2% (active),-95.1% (active),-91.9% (active),-98.1% (active),-97.5% (active),-93.6% (active),-10% (active),-48.5% (active)
